# Measured values taken from PubChem BioAssay.
# Activity calls are given as the source filed them. Unless noted, the rule behind the calls is not given here.
# Experiments:
# [1] = resazurin metabolic signal in HepG2 cells – cell-based, resazurin fluorescence, 24 h, PK04 Diversity Set, profiling panel (AID 1172); settings: HepG2 viability, higher = more signal; note: test concentration not given here
# [2] = budding yeast growth changes without added modifier – OD600, strain BY4716, 24 h, basal condition, primary screen (AID 1173); settings: S. cerevisiae BY4716 growth, OD600, 24 h; higher = more signal, called active from +8 up or from −8 down
# [3] = viability profiling in MM1S myeloma cells – cell-based, resazurin fluorescence, basal, 24 h, PK04 Diversity Set, profiling panel (AID 1174); settings: higher = more signal, called active from +8 up or from −8 down;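 note: MM1S multiple myeloma cell line; test concentration not given here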
# [4] = biological target: Dihydroorotate dehydrogenase (quinone), mitochondrial (Plasmodium falciparum (isolate 3D7)) (UniProt Q08210); experiment: inhibition of P. falciparum DHODH – biochemical, C-terminal His tag, absorbance 600 nm, primary screen (AID 1175); settings: PfDHODH enzyme, DCIP absorbance 600 nm; higher = more signal, called active from +8 up or from −8 down;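 note: recombinant parasite enzyme with a five histidine tag at its C terminus; test concentration not given here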
# [5] = inhibition of PAO1 biofilm formation – strain PAO1, LB-PBS medium, absorbance 600 nm, primary screen (AID 1176); note: test concentration not given here; settings: P. aeruginosa PAO1 growth/biofilm, A600, 12 h; higher = more signal
# [6] = growth modulation of vineyard yeast isolate – strain RM11-1a, OD600, basal, 24 h, primary screen (AID 1177);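 note: cultures grown under basal conditions with no added stressor; test concentration not given here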; settings: S. cerevisiae RM11-1a growth, OD600, 24 h; higher = more signal, called active from +8 up or from −8 down
# [7] = growth of efflux-deficient E. coli DRC39 – strain DRC39, OD650, 24 h, E. coli filamentation inducers, primary screen (AID 1178);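 note: growth measured as culture turbidity by optical density at 650 nm; test concentration not given here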; settings: E. coli DRC39 acrAB, higher = more signal, called active from +8 up or from −8 down
# [8] = growth of efflux-deficient E. coli DRC39 – strain DRC39, OD650, 48 h, E. coli filamentation inducers, primary screen (AID 1179);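 note: screen aims at cell division blockers that make cells filament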; settings: E. coli DRC39 delta-acrAB growth, higher = more signal, called active from +8 up or from −8 down
# [9] = viability profiling in RPMI8226 myeloma cells – cell-based, resazurin fluorescence, basal, 24 h, PK04 Diversity Set, profiling panel (AID 1180); settings: higher = more signal;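 note: RPMI8826 multiple myeloma cell line at 5000 cells per well; test concentration not given here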
# [10] = biological target: E3 ubiquitin-protein ligase XIAP (Homo sapiens) (UniProt P98170); experiment: small molecules binding XIAP protein – biophysical, small-molecule microarray, fluorescence 635 nm, primary screen (AID 1181); settings: higher = more signal;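 note: score merges 667 nm emission and signal to noise over triplicate slides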
# Chain of E3 ubiquitin-protein ligase XIAP (Homo sapiens) (P98170 whole entry, looked up): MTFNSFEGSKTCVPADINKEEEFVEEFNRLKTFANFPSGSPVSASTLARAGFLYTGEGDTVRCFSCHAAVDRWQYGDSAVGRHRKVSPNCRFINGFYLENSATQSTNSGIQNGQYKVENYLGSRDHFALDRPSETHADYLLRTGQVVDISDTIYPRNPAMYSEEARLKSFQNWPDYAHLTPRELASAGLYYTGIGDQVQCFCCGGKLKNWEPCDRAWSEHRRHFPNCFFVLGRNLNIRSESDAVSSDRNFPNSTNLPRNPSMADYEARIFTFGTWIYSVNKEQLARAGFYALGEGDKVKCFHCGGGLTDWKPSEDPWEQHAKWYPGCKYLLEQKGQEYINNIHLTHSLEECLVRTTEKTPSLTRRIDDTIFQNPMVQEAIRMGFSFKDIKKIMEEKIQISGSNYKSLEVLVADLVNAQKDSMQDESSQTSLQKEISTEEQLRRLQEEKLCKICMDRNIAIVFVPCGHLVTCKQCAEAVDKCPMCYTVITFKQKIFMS
# Chain of Dihydroorotate dehydrogenase (quinone), mitochondrial (Plasmodium falciparum (isolate 3D7)) (Q08210 whole entry, looked up): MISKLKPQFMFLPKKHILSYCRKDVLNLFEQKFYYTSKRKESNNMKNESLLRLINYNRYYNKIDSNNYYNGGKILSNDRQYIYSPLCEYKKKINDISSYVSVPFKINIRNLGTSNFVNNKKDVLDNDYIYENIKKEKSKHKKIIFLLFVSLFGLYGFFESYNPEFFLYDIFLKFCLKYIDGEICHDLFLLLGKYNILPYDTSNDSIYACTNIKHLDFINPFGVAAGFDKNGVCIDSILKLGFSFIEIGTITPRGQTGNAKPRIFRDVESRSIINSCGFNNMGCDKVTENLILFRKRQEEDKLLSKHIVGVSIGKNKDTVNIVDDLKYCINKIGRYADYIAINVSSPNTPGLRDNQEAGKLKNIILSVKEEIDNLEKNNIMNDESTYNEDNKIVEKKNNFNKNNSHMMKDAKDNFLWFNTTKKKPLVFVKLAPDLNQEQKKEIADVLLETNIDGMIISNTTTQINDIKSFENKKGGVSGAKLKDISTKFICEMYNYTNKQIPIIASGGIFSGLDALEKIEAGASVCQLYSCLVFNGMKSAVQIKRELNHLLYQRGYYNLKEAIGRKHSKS
SMILES,z-score [1],z-score [2],z-score [3],composite z-score [4],z-score [5],z-score [6],z-score [7],z-score [8],z-score [9],composite z-score [10]
CCCNC(=O)[C@@]1(Sc2ccc(C)cc2)CC(=O)N(C(C)C)[C@@H]1c1ccc(CO)cc1I,-0.202,-1.18 (inactive),-2.5 (inactive),-0.5 (inactive),0.0714 (inactive),0.29 (inactive),0.337 (inactive),-0.202 (inactive),-2.53,-0.039
Cc1ccc(S[C@]2(C(=O)NCc3ccccc3)CC(=O)N(Cc3cc(C(F)(F)F)cc(C(F)(F)F)c3)[C@@H]2c2ccc(CO)cc2I)cc1,1.24,-3.9 (inactive),-2.82 (inactive),-0.459 (inactive),0.0214 (inactive),-0.741 (inactive),0.671 (inactive),0.602 (inactive),-1.17,-0.0622
C=C(CCCC)C(=O)CC[C@H](OC(=O)c1ccccc1-c1ccccc1C(=O)O)c1ccccc1OCCO,-1.08,-1.45 (inactive),-0.976 (inactive),-0.824 (inactive),0.91 (inactive),-0.0444 (inactive),0.506 (inactive),0.237 (inactive),-1.03,0.0416
CN(C)C(=O)[C@@]1(CCC(=O)OC(C)(C)C)N=C(c2ccc(OCCCO)cc2)O[C@H]1c1ccccc1CN=[N+]=[N-],0.891,0.481 (inactive),-1.19 (inactive),-0.261 (inactive),0.317 (inactive),-0.0065 (inactive),0.364 (inactive),0.98 (inactive),0.885,-0.0272
O=c1cccc(-c2ccco2)o1,-0.675,-0.216 (inactive),0.0232 (inactive),-1.85 (inactive),0.092 (inactive),-0.231 (inactive),-0.644 (inactive),-0.338 (inactive),-0.258,-0.179
[N-]=[N+]=NCc1ccccc1C[C@@]1(C(=O)N2CCCCC2)N=C(c2ccc(OCCCO)cc2)O[C@@H]1c1ccccc1CN=[N+]=[N-],-0.539,0.069 (inactive),-1.27 (inactive),0.669 (inactive),1.87 (inactive),1.61 (inactive),0.191 (inactive),0.594 (inactive),-0.911,-0.117
COC(=O)[C@@]1(Cc2ccccc2CN=[N+]=[N-])N=C(c2ccc(OCCCO)cc2)O[C@H]1c1ccccc1CN=[N+]=[N-],-1.67,1.66 (inactive),-4.85 (inactive),2.46 (inactive),2.8 (inactive),2.88 (inactive),1.53 (inactive),-0.47 (inactive),-4.32,-0.113
CCc1cccc(NC(=O)O[C@H]2[C@H](OC(=O)Nc3ccccc3)[C@H](OC(=O)Nc3ccccc3)[C@@H](OC)O[C@@H]2CO)c1,-3.47,0.885 (inactive),-4.46 (inactive),0.0661 (inactive),1.78 (inactive),1.12 (inactive),0.0415 (inactive),0.0166 (inactive),-6.11,0.306
CC(C)N1CC=CC23O[C@@H]4/C=C\CCCOC(=O)C4[C@H]2C(=O)N(CCCCCCO)[C@@H]3C1=O (stereo not given in full),0.95,-1.13 (inactive),1.3 (inactive),-0.475 (inactive),-0.401 (inactive),0.0759 (inactive),1.62 (inactive),1.93 (inactive),0.708,0.0537
C=C[C@@H](OC)[C@H](OC(=O)Nc1ccc(OC)cc1)c1ccc(OC)c(O)c1,0.358,-1.19 (inactive),-0.143 (inactive),-0.0589 (inactive),0.295 (inactive),0.445 (inactive),0.724 (inactive),0.367 (inactive),0.185,0.431
C=CCC(OC(C)=O)[C@@H]1[C@@H](N(Cc2ccc(-c3cccc(C(F)(F)F)c3)o2)C(=O)Cc2ccc(OC)cc2)c2cc(OCCCO)ccc2N1C(=O)Cc1ccc2ccccc2c1 (stereo not given in full),-0.43,-0.753 (inactive),0.0919 (inactive),1.02 (inactive),-0.628 (inactive),0.132 (inactive),0.532 (inactive),0.279 (inactive),-0.224,-0.0286
CC(C)CNC(=O)[C@@]1(C)c2ccccc2C(=O)N(Cc2cc(C(F)(F)F)cc(C(F)(F)F)c2)[C@H]1c1ccc(CO)cc1,-0.402,0.145 (inactive),-0.47 (inactive),0.24 (inactive),-0.0933 (inactive),-0.46 (inactive),0.162 (inactive),0.644 (inactive),0.364,-0.206
COC(=O)c1c2oc(c1C(=O)OC)C(=O)N1CCC[C@H]1Cn1nncc1CN(Cc1ccccc1)C(=O)N[C@H](CO)CC2,0.744,-3.62 (inactive),-0.0795 (inactive),0.453 (inactive),-0.0513 (inactive),0.738 (inactive),0.663 (inactive),0.836 (inactive),0.343,-0.0832
CCOC(=O)C[C@H]1[C@H](OC(=O)c2ccc(-c3ccccc3)cc2)[C@@H](NC(=O)Cc2ccc(OC)cc2)c2cc(OCCCO)ccc2N1C(=O)Cc1ccc(OC)cc1,-0.0383,0.574 (inactive),0.796 (inactive),0.593 (inactive),0.149 (inactive),1.78 (inactive),1.01 (inactive),0.622 (inactive),0.643,-0.0118
C=C(/C(=C/C[C@H](OC(=O)c1ccncc1)c1cccc(OCCO)c1)c1cnc2ccccc2c1)C(C)C,-0.982,-18.5 (active),-1.09 (inactive),-25.3 (active),0.285 (inactive),-22.1 (active),0.116 (inactive),-0.147 (inactive),-0.911,0.329
C=CC1c2cc(O)c(OC)cc2CCN1Cc1ccc([N+](=O)[O-])o1 (stereo not given),-0.362,0.193 (inactive),0.336 (inactive),0.294 (inactive),-1.03 (inactive),1.11 (inactive),0.148 (inactive),-0.217 (inactive),0.685,0.188
CC1CC/C=C\[C@H]2OC34C=CCN(C(C)(C)C)C(=O)[C@H]3N(C(CO)C(C)C)C(=O)[C@@H]4C2C(=O)O1 (stereo not given in full),-0.49,-0.154 (inactive),-0.34 (inactive),-6.62 (inactive),0.0251 (inactive),-0.472 (inactive),0.361 (inactive),0.338 (inactive),-0.375,0.0357
COc1ccc([Si](C)(C)[C@@H]2[C@@H](CCn3cc([C@H](O)c4ccccc4)nn3)O[C@]3(C(=O)N(c4ccccc4)c4ccccc43)[C@H]2C)cc1,-2.07,-0.284 (inactive),-3.04 (inactive),-0.204 (inactive),1.08 (inactive),0.77 (inactive),-0.434 (inactive),-0.502 (inactive),-3.15,-0.131
[N-]=[N+]=Nc1ccccc1[C@@H]1OC(c2ccc(OCCCO)cc2)=N[C@]1(Cc1ccccc1)C(=O)NCc1ccccc1,-0.421,0.152 (inactive),-3.62 (inactive),0.613 (inactive),0.563 (inactive),0.265 (inactive),-0.324 (inactive),-0.441 (inactive),-3.62,0.338
CN1C(=O)C2C(C1=O)C1C=C(CCCO)C2C(C2CC2)N1Cc1cc2c(cc1Br)OCO2 (stereo not given),-0.622,-0.975 (inactive),-1 (inactive),-0.341 (inactive),0.0721 (inactive),0.0644 (inactive),-0.344 (inactive),-0.291 (inactive),-0.543,-0.113
COC(=O)[C@@]1(Cc2ccccc2)[C@H]2c3cc(C(=O)N4CCCC4)n(CCSCCO)c3C[C@H]2CN1C(=O)c1ccccc1,-1.19,0.712 (inactive),-1.63 (inactive),-0.337 (inactive),0.824 (inactive),0.53 (inactive),-1.01 (inactive),-0.853 (inactive),-1.68,0.361
C[C@@]12COC[C@]13C=C(Br)[C@H](C2)[C@@]1(CO1)C3=O,0.138,-1.38 (inactive),-0.0295 (inactive),-0.658 (inactive),-0.259 (inactive),-0.187 (inactive),-0.651 (inactive),-0.534 (inactive),0.219,-0.154
CCCCC(=C=CC[C@H](O)c1ccc(OCCO)cc1)C[C@H](O)c1cc(Cl)cc(Cl)c1O,0.984,-4.58 (inactive),0.437 (inactive),-1.74 (inactive),0.579 (inactive),-0.674 (inactive),0.947 (inactive),0.514 (inactive),1.36,-0.0773
C=C(CCCC)C(=O)CC[C@H](OC(C)=O)c1ccc(OCCO)cc1,0.574,-3.3 (inactive),-0.464 (inactive),-0.788 (inactive),0.0022 (inactive),-2.33 (inactive),-0.0158 (inactive),0.539 (inactive),-0.939,0.648
